The record followed here is PubChem BioAssay (Tox21).

“And” between values parts separate entries of the source, which are not always exact repeats. Equal values may be shown once. Records with an inconclusive call do not appear. Where a structure was tested more than once in an assay, its records may differ in their call. The source made the active and inactive calls. Unless noted, calls come from the whole dose curve; as a rule, active = well fitted curve in the direction sought with a large enough effect in the repeat runs; inconclusive = weak or mixed curves; inactive = no such curve, though single readings can be large; an effect the other way counts as inactive or inconclusive.

Assay [1] in a line: qHTS assay to identify small molecule antagonists of the glucocorticoid receptor (GR) signaling pathway - cell viability counter screen (AID 720693). Note: nearly all actives have a fitted effect of over 55% in size. To be noted: GR-bla HeLa viability, CellTiter-Glo luminescence, 18 h, with 5 nM dexamethasone present; series mostly up to 58.5 µM.
Assay [2] is described as follows: qHTS assay for identifying genotoxic compounds that show differential cytotoxicity against isogenic chicken DT40 cell lines with known DNA damage response pathways - wild type cell line (AID 743012). Note: nearly all actives have a fitted effect of over 60% in size. The settings on record: DT40 wild type chicken cells viability, CellTiter-Glo, 40 h; series mostly up to 68.4 µM. In outline: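 Cells (DT40 wild type, 300/well) are treated with DMSO-dissolved compounds after a ~0.5 h pre-incubation and kept 40 h at 37 C/5% CO2. Viability is then measured by CellTiter-Glo luminescence following 30 min at room temperature.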

A short description of assay [3]: qHTS assay for identifying genotoxic compounds that show differential cytotoxicity against isogenic chicken DT40 cell lines with known DNA damage response pathways - Rev3 mutant cell line (AID 743014). Note: nearly all actives have a fitted effect of over 55% in size. To be noted: chicken DT40 Rev3-/- viability, CellTiter-Glo, 40 h; series mostly up to 68.4 µM.
A short description of assay [4]: qHTS assay for identifying genotoxic compounds that show differential cytotoxicity against isogenic chicken DT40 cell lines with known DNA damage response pathways - Rad54/Ku70 mutant cell line (AID 743015). Note: nearly all actives have a fitted effect of over 60% in size. To be noted: DT40 Rad54/Ku70 mutant viability, CellTiter-Glo, 40 h; series mostly up to 66.8 µM. For orientation: In qHTS, concentration-response curves come from the screen itself.

Assay [5] can be described thus: qHTS assay to identify small molecule antagonists of the androgen receptor (AR) signaling pathway - cell viability counter screen (AID 743033; note: nearly all actives have a fitted effect of over 45% in size). To be noted: AR-bla HEK293 viability, CellTiter-Glo luminescence, 16 h; series mostly up to 58.5 µM.
The nature of assay [6]: qHTS assay to identify small molecule antagonists of the androgen receptor (AR) signaling pathway using the MDA cell line - cell viability counter screen (AID 743041; note: nearly all actives have a fitted effect of over 45% in size). The settings on record: MDA-kb2 viability, CellTiter-Fluor, 16 h, cells co-treated with R1881 androgen agonist; series mostly up to 70.3 µM. In outline:
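R1881-driven MDA-kb2 AR-luc cells, 3,000/well, were dosed with library compounds for 16 h; cell health came from CellTiter-Fluor fluorescence in the reporter wells.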

The nature of assay [7]: qHTS assay to identify small molecule antagonists of the thyroid receptor (TR) signaling pathway - cell viability counter screen (AID 743064). Note: nearly all actives have a fitted effect of over 50% in size. To be noted: GH3.TRE-Luc viability, CellTiter-Fluor, 24 h; series mostly up to 70.3 µM. In outline: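 Viability of T3-stimulated (1 nM final) GH3.TRE-Luc cells is measured by CellTiter-Fluor fluorescence after 23.5 h compound exposure at 37 °C plus 30 min reagent incubation.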

A short description of assay [8]: qHTS assay to identify small molecule antagonists of the thyroid receptor (TR) signaling pathway (AID 743065). Note: nearly all actives have a fitted effect of over 55% in size. Note: potency is the fitted concentration of half-maximal effect. To be noted: GH3.TRE-Luc, T3-stimulated luciferase inhibition, 23.5 h; series mostly up to 70.3 µM. An outline of the steps: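 Antagonism measured as loss of luciferase signal in GH3 cells stably carrying a TRE-luciferase reporter, co-treated with compound and T3 (1 nM final) for 23.5 h at 37 C. Viability was read in the same well by CellTiter-Fluor.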

The test system of assay [9] is thyroid hormone receptor (rat, GH3 cells). The experiment in a line: qHTS assay to identify small molecule agonists of the thyroid receptor (TR) signaling pathway (AID 743066; calls by dose curve). The settings on record: GH3.TRE-Luc cells, TR agonist luciferase, 24 h; series mostly up to 83.9 µM.
A short description of assay [10]: qHTS assay to identify small molecule antagonists of the estrogen receptor alpha (ER-alpha) signaling pathway - cell viability counter screen (AID 743074; calls by dose curve; note: nearly all actives have a fitted effect of over 45% in size). The settings on record: ERalpha-bla HEK293 viability, CellTiter-Glo luminescence, 18 h; series mostly up to 69.4 µM.
Assay [11] in a line: qHTS assay to identify small molecule antagonists of the estrogen receptor alpha (ER-alpha) signaling pathway using the BG1 cell line - cell viability counter screen (AID 743081).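 Note: compound given together with 17beta-estradiol as the ER stimulus; nearly all actives have a fitted effect of over 45% in size.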 To be noted: BG1Luc4E2 viability, CellTiter-Fluor, 22 h; series mostly up to 70.3 µM.
In the next assay the target is Aromatase (Homo sapiens) (UniProt P11511). Description: qHTS assay to identify aromatase inhibitors (AID 743083). Note: nearly all actives have a fitted effect of over 55% in size. The settings on record: MCF-7 aro ERE, testosterone-driven ERE luciferase, 24 h; series mostly up to 70.3 µM.
Aromatase (Homo sapiens), sequence (P11511 whole entry, looked up): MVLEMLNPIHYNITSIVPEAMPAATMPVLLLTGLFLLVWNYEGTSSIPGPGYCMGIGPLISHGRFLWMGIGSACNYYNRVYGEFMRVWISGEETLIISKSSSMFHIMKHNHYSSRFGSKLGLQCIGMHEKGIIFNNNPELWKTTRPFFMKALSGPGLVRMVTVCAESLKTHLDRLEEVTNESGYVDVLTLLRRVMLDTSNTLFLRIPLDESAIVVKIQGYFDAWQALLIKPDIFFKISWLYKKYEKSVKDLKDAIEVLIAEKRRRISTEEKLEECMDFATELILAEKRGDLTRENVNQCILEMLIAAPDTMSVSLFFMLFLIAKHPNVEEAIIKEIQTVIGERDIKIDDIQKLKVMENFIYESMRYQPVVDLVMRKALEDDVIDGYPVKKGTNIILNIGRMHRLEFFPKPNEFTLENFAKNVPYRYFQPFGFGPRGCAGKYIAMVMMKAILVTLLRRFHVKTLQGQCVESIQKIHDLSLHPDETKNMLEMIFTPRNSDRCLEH
Assay [12] has as its target Estrogen receptor (Homo sapiens) (UniProt P03372). Description: qHTS assay to identify small molecule agonists of the estrogen receptor alpha (ER-alpha) signaling pathway (AID 743075; calls by dose curve). The settings on record: HEK293 ER-alpha-UAS-bla, beta-lactamase FRET ratio, 18 h; series mostly up to 70.1 µM.
Assay [13] has the same target. The experiment in a line: qHTS assay to identify small molecule agonists of the estrogen receptor alpha (ER-alpha) signaling pathway using the BG1 cell line (AID 743079). Note: nearly all actives have a fitted effect of over 20% in size. Note: potency is the fitted concentration of half-maximal effect. The settings on record: BG1Luc4E2 cells, ERE-luciferase agonist, 22 h; series mostly up to 70.3 µM.
Assay [14] in a line: qHTS assay to identify small molecule antagonists of the estrogen receptor alpha (ER-alpha) signaling pathway using the BG1 cell line (AID 743080; calls by dose curve;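 note: BG1 cells stimulated with 17beta-estradiol alongside compound; nearly all actives have a fitted effect of over 25% in size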). To be noted: BG1Luc4E2 ERE-luciferase antagonist mode, luminescence; series mostly up to 70.3 µM. An outline of the steps: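 Luciferase inhibition measured with ONE-Glo after 30 min at RT in BG1Luc4E2 cells given test compounds and 17beta-estradiol for 21.5 h at 37 C; CellTiter-Fluor viability read in the same wells beforehand.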

The target of assay [15] is Androgen receptor (Homo sapiens) (UniProt P10275). Description: qHTS assay to identify small molecule agonists of the androgen receptor (AR) signaling pathway (AID 743036; active = well fitted activation curve with a large enough effect in the signal ratio in the repeat runs, with a control signal flat, not every such curve was filed as active; the % refers to the signal ratio). To be noted: HEK293 AR-UAS-bla GripTite, beta-lactamase FRET ratio, 16 h; series mostly up to 62.4 µM. An outline of the steps:
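Screening used 2,000 AR-bla HEK293 cells per well, treated 16 h at 37C with test compounds in DMSO alongside positive and DMSO-only controls; beta-lactamase activity was then read by LiveBLAzer B/G FRET fluorescence after 2 h at room temperature.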

Assay [16] has the same target. Description: qHTS assay to identify small molecule agonists of the androgen receptor (AR) signaling pathway using the MDA cell line (AID 743040; note: nearly all actives have a fitted effect of over 20% in size). The settings on record: MDA-kb2 AR-luc cells, MMTV luciferase, 16 h; activity change: at 70.3 µM (top of the series), stronger effect = higher value. In outline:
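After a 5 h incubation at 37C and 0% CO2, MDA-kb2 reporter cells were dosed with compounds in DMSO and kept 16 h under the same conditions. Luciferase activity was then read as luminescence with ONE-Glo.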

Assay [17] shares this target. Description: qHTS assay to identify small molecule antagonists of the androgen receptor (AR) signaling pathway using the MDA cell line (AID 743042; note: nearly all actives have a fitted effect of over 55% in size). The settings on record: MDA-kb2 AR-luc, MMTV luciferase, R1881 antagonist, 16 h; series mostly up to 70.3 µM. In outline:
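Antagonist mode: compounds plus R1881 agonist added to MDA-kb2 AR-luc cells, incubated 16 h at 37C. Luciferase reporter luminescence quantified, with multiplexed CellTiter-Fluor readout for cell viability.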

The target of assay [18] is Estrogen receptor (Homo sapiens) (UniProt P03372). Description: qHTS assay to identify small molecule antagonists of the estrogen receptor alpha (ER-alpha) signaling pathway (AID 743069; active = well fitted curve in the direction sought with a large enough effect in the signal ratio in the repeat runs, not every such curve was filed as active; the % refers to the signal ratio). To be noted: HEK293 ER-alpha-UAS-bla, beta-lactamase ratio, antagonist mode; series mostly up to 69.4 µM. In outline: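 Compound effects are measured against 17beta-estradiol stimulation in HEK293 cells with a UAS-controlled beta-lactamase reporter for ER-alpha. Exposure lasts 18 hr at 37C; LiveBLAzer B/G FRET substrate follows for 2 hr at room temperature.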
Estrogen receptor (Homo sapiens), sequence (P03372 whole entry, looked up): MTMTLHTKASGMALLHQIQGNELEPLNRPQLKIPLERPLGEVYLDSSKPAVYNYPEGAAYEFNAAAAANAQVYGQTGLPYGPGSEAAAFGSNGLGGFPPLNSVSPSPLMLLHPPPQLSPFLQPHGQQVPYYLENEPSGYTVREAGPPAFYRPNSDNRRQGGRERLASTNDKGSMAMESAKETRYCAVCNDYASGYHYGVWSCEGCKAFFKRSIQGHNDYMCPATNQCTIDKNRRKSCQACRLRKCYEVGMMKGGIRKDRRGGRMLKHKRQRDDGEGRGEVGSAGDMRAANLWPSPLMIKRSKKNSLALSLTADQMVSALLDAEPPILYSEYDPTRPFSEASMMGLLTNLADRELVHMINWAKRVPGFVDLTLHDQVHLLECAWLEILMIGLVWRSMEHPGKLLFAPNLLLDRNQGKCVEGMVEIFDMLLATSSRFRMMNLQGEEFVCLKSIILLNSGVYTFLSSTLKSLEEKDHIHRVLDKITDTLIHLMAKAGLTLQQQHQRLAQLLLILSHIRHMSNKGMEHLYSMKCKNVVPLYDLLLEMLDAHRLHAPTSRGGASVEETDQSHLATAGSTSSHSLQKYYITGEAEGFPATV

Androgen receptor (Homo sapiens), sequence (P10275 whole entry, looked up): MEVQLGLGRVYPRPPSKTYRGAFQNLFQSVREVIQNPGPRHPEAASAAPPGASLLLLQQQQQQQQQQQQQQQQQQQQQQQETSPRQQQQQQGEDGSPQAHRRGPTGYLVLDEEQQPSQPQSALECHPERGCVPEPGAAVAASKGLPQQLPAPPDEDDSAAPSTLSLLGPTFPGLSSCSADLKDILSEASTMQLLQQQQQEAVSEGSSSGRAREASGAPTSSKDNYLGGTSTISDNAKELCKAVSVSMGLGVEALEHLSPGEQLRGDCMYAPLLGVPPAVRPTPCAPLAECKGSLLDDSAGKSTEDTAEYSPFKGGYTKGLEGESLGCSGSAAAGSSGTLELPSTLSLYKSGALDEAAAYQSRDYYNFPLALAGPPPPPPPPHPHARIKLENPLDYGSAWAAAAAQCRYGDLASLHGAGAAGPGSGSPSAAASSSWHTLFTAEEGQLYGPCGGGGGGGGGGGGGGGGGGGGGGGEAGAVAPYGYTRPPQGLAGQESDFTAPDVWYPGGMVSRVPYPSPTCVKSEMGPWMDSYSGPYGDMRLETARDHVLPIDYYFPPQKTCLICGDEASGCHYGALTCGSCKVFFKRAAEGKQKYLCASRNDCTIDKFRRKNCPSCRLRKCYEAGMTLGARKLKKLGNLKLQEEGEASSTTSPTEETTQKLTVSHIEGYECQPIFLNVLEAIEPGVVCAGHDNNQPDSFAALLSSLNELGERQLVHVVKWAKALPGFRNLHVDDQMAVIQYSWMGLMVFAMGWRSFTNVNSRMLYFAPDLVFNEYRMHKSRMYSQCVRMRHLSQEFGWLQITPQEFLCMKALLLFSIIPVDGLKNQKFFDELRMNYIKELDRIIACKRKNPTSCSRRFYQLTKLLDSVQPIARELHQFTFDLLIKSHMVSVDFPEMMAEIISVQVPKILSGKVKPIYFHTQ

On to `C=CCc1ccc2c(c1)OCO2`, for which the Potency entry in assay [1], in assay [2], in assay [3], in [4], in assay [5] and in assay [6] was “inactive” throughout. The Potency result (in assay [7]; in assay [8]; in [9]; in assay [10]; in assay [11]; with Aromatase (Homo sapiens)) was “inactive” each time.

With `COC(=O)c1sccc1S(=O)(=O)NC(=O)Nc1nc(C)nc(OC)n1`, the Potency result in assay [1], in [2], in assay [3], in assay [4], in assay [5] and in assay [6] was “inactive” throughout. The Potency entry in assay [7], in assay [8], in assay [9], in [10], in assay [12] and in assay [13] was “inactive” in each case. For the same molecule, the Potency entry (in assay [14]; in [11]; with Aromatase (Homo sapiens)) was “inactive” in each case.

For `CCN(N=O)C(N)=O`, the Potency result in [1], in assay [2], in [3], in [4], in assay [5] and in [6] was “inactive” each time. Further, the Potency result in assay [7], in assay [8], in assay [9], in [10], in assay [12] and in assay [13] was “inactive” in each case. The Potency result (in [14]; in [11]; in the assay with Aromatase (Homo sapiens)) was “inactive” in each case.

For `CCCCC(CC)COC(=O)c1ccc(C(=O)OCC(CC)CCCC)c(C(=O)OCC(CC)CCCC)c1` (centres undefined), the Potency entry in [1], in assay [2], in assay [3], in assay [4], in assay [5] and in assay [15] was “inactive” throughout. In addition, the Potency result in assay [16], in assay [6], in assay [17], in assay [7], in assay [8] and in assay [9] was “inactive” throughout. The Potency result (in assay [10]; in assay [11]; in the assay with Aromatase (Homo sapiens)) was “inactive” throughout.

In the case of `Nc1cccnc1`, the Potency entry in assay [1], in assay [2], in [3], in assay [4], in assay [5] and in assay [6] was “inactive” in each case. Also, the Potency result in assay [7], in assay [8], in assay [9], in assay [10], in assay [12] and in [13] was “inactive” throughout. Further, the Potency result (in assay [14]; in assay [11]; in the assay with Aromatase (Homo sapiens)) was “inactive” each time.

With `O=C(NC(=O)c1c(F)cccc1F)Nc1ccc(Cl)cc1`, the Potency result in assay [1], in assay [2], in assay [3], in [4], in [5] and in [6] was “inactive” each time. Further, the Potency entry in assay [7], in assay [8], in assay [9], in assay [18], in assay [10] and in assay [12] was “inactive” each time. The Potency entry (in [11]; with Aromatase (Homo sapiens)) was “inactive” each time. Further, the Potency entry in [13] was “inactive and 2.43 µM (active)”.

As for `C#C[C@]1(O)CC[C@H]2[C@@H]3CCC4=CC(=O)CC[C@]4(C)[C@H]3CC[C@@]21C`, the Potency entry in assay [1], in [2], in assay [3], in assay [4], in assay [5] and in assay [6] was “inactive” each time. For the same molecule, the Potency result (in assay [7]; in assay [9]; in assay [10]; in assay [11]; with Aromatase (Homo sapiens)) was “inactive” throughout. In addition, the Potency in [8] is 6.86 µM (active).
